Assay outcomes (PubChem)
Most compounds without a hit are left out; they make up all but 21% or so of the library.
CHX counter: counter-screen hit for Shiga toxin inhibitors, cycloheximide; cell reporter, cycloheximide protein synthesis inhibition counterscreen; max response, %; actives 12% (n = 300,000); AID 2314; in the data active = max response mostly above about 13%, no sharp cut-off; inactive = mostly below about 14%; note: read at 38.3 µM for the half of the compounds with a filed dose; 0% is about no effect
Pf growth 96h: P. falciparum growth inhibition at 96 hours; P. falciparum luciferase reporter growth, 96 h; Potency, µM (top dose mostly 28.7 µM), for the others: top-dose activity change, negative = inhibition, actives largely listed as inhibitors; actives 6.9% (n = 320,000); AID 504834; note: potency is the fitted concentration of half-maximal effect; % is set by controls: 0 for no effect and ±100 for the full control effect
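Parasite growth measured via integrated firefly luciferase reporter in P. falciparum. Infected erythrocytes at 2% hematocrit, 0.05% parasitemia final were treated 96 hours at 37 C under 5% CO2, and luminescence was read.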
Shiga toxin inh: blocks Shiga toxin action in Vero cells; Vero cells, Shiga toxin protein synthesis inhibition reporter; inhibition, % at 38.7 µM; actives 9.2% (n = 290,000); in the data active = inhibition mostly above about 28%, no sharp cut-off; inactive = mostly below about 43%; note: 0% is about no effect
Pf growth 48h: inhibits P. falciparum growth in the first generation, 48 h. actives 5.9% (n = 310,000). P. falciparum luciferase growth in erythrocytes, 48 h. AID 504832. Potency, µM (doses to about 28.7 µM), for the others: at the highest dose activity change, negative = inhibition, usual class: inhibitors; note: potency is the fitted concentration of half-maximal effect; % is set by controls: 0 for no effect and ±100 for the full control effect
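Cell-based growth assay: transgenic P. falciparum expressing firefly luciferase, cultured in red cells within RPMI 1640 containing 0.5% w/v Albumax, 24 mM bicarbonate and gentamycin. A drop in luciferase activity indicates inhibition.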
Giardia FBPA inh: Giardia lamblia aldolase inhibition; A8B2U2; purified Giardia FBPA; Potency, µM (titrated, usually from 59.6 µM), without a hit: top-dose activity, negative = inhibition, actives largely listed as inhibitors; actives 0.71% (n = 290,000); note: potency is the fitted concentration of half-maximal effect; % is set by controls: 0 for no effect and ±100 for the full control effect; nearly all actives have a fitted effect of over 55% in size
Target sequence (A8B2U2 whole entry, looked up): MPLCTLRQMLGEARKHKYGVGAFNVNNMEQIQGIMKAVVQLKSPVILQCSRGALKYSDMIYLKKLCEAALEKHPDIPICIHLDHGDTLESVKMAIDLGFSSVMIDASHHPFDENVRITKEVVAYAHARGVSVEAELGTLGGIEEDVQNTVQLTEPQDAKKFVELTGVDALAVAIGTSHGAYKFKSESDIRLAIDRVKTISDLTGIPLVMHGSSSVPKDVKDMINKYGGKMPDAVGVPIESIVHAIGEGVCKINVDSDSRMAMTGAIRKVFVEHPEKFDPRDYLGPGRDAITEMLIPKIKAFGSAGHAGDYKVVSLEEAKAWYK
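Giardia FBPA (40 nM reagent) was preincubated 10 min at RT with compound (up to 57.5 uM final), then substrate plus GAPDH/TPI/NAD/arsenate coupling system with diaphorase/resazurin was added; resorufin fluorescence (525/598 nm) was read after 20 min.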
NS1 function inh: blocks influenza NS1 protein function; Potency, µM (doses to about 46.1 µM), for the others: at the highest dose activity, positive = more growth; AID 2326; actives 0.4% (n = 270,000); calls by dose curve; note: potency is the fitted concentration of half-maximal effect; actives are rising curves; nearly all actives have a fitted effect of over 50% in size
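Compounds were scored for reversing the slow growth caused by influenza A NS1 in S. cerevisiae, measured by optical density at 600 nm. Assay medium contained 2% galactose at pH 6.0; NS1-free yeast of the same strain were the positive control.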
The depositor's hits bear a star; ? = inconclusive; / = no result shown; [ ] = dose if it differs, or a comment. Unless noted, calls come from the whole dose curve; as a rule, active = well fitted curve in the direction sought with a large enough effect; inconclusive = small, poorly fitted or top-dose-only effect, or another doubt; inactive = no such curve, though single readings can be large; an effect the other way counts as inactive or inconclusive.

SMILES	CHX counter	Pf growth 96h	Shiga toxin inh	Pf growth 48h	Giardia FBPA inh	NS1 function inh
O=C(Nc1ccc(C(=O)N2CCCCC2)cc1)Nc1cccc(Cl)c1	33*	-6%	72*	?	/	-5%
CC(C)n1cc(/C=N/Nc2ccc(C(=O)O)cc2)c2ccccc21	58*	260%	54*	34%	1%	-13%
Cc1nn(C)c(Oc2cccc(C(F)(F)F)c2)c1C=O	-3	1%	18	-6%	2%	/
COc1ccc(C2CC(c3ccc4ccccc4c3)=NN2C(=O)COC(=O)C2CCC(=O)N2)cc1 (configuration not stated)	47*	276%	127*	190%	-7%	/
COc1ccc(CCNC(=O)Cc2cccs2)cc1OC	0	5%	10	25%	-3%	-1%
CCC(=O)N1CCc2cc(S(=O)(=O)CCC(=O)O)ccc21	-4	7.4µM*	-12	14%	4%	6%
O=C(Cc1ccccc1Nc1c(Cl)cccc1Cl)OCO/N=[N+](\[O-])N1CCCC1	11	/	19	/	?	/
COc1ccc(OC)c(C(=O)N2CCC(C(=O)c3ccc(F)cc3)CC2)c1	-3	9.3µM*	-6	-16%	0%	-2%
COc1ccc(N2C(=O)C(CC(=O)Nc3ccc(F)cc3)N(CCc3ccc(OC)c(OC)c3)C2=O)cc1 (configuration not stated)	3	-20%	25	-14%	-11%	/
CCn1cnc2cc(NCc3ccccc3Cl)ccc21	36*	1.5µM*	67*	0%	6%	-49%
CCc1ccc(NC(=O)CCS(=O)(=O)c2ccc3c(c2)CCN3C(C)=O)cc1	-3	?	-2	8%	4%	-11%
Cc1cc(NC(=O)c2c(Cl)cnn2C)no1	-1	/	-13	5%	1%	0%
COc1cc(/C=N/n2cnnc2)ccc1OCCSc1ccc(C)cc1	22*	?	34	36%	-1%	-16%
Cc1nc(-c2ccc([N+](=O)[O-])cc2)nc2[nH]ccc(=O)c12	30*	1%	36	221%	-26%	-2%
NNC(=O)c1cn2ccccc2n1	29*	-57%	60*	?	-30%	1%
Cc1sc2ncnc(NCC(O)c3ccccc3)c2c1C (configuration not stated)	23*	4%	82*	-17%	/	-3%
CCOc1ccc(-n2c(=O)c3sccc3n(CC(=O)NCC3CCCO3)c2=O)cc1 (configuration not stated)	-4	?	-17	39%	6%	0%
Cc1cccc(/C(N)=N/OC(=O)c2ccoc2C)c1	38*	16%	68*	?	3%	-86%
COc1cccc2sc(N(CCCN(C)C)C(=O)c3ccc(S(=O)(=O)N4CCCc5ccccc54)cc3)nc12	-2	?	-12	10µM*	-22%	18%
Cc1ccc2[nH]c3c(c2c1)CCC3=O	10	-11%	16	-2%	3%	-59%
CCCOc1ccccc1N/C(N)=N/c1nc(C)cc(C)n1	-3	-23%	-15	15µM*	7%	?
CNCCC=C1c2ccccc2CCc2ccccc21	-3	9.5µM*	-3	11µM*	-12%	-6%
O=C(N/N=C/c1cccnc1)c1[nH]ncc1Br	37*	11%	50*	19%	-4%	6%
CC#C[C@]1(O)CC[C@H]2C3CCC4=CC(=O)CCC4=C3[C@@H](c3ccc(N(C)C)cc3)C[C@@]21C (some centres not stated)	/	/	/	/	-7%	-39%
CCOC(=O)N1CCC(=NNC(=O)c2cc3ccccc3cc2O)CC1	-1	?	14	-26%	-19%	?
SMILES	CHX counter	Pf growth 96h	Shiga toxin inh	Pf growth 48h	Giardia FBPA inh	NS1 function inh
COc1ncc2nc(-c3ccccc3)c(=O)n(CCc3ccccc3)c2n1	/	/	/	/	-3%	/
CC(=O)c1ccc(C2C=CC(O)C(CO)O2)cc1 (configuration not stated)	/	/	/	/	-1%[12.9 µM]	/
COc1cc(NC(=O)c2cc3sccc3n2C)cc(OC)c1	30*	?	81*	159%	?	-49%
Cc1ccc(OCc2cc(C(=O)NC3CCOC3)no2)cc1C (configuration not stated)	20*	13%	25*	-18%	11%	-1%
O=C(Cc1cccs1)NCc1ccccc1Br	36*	?	63*	103%	4%	-6%
CCc1nnc(N/N=C/c2cc(Br)c(O)cc2O)n1N	13*	-3%	24*	?	?	-74%
COc1cc([C@@H]2c3cc4c(cc3[C@@H](OC)[C@H]3COC(=O)[C@H]23)OCO4)cc(OC)c1O	1	12µM*	5	10µM*	-1%	-14%
O=C(O)CC1(CC(=O)NCc2ccc(Cl)cc2)CCCCC1	-3	23%	-4	25%	19%	-3%
C/C(CCN1CCc2nc(-c3ccccc3)c(-c3ccccc3)cc2C1)=N\O[C@H](C)c1cn([C@H](CO)Cc2ccccc2)nn1	-1	13µM*	-7	9.3µM*	-6%	10%
O=C(NCCN1CCOCC1)C1CC(=O)N(c2cccc(C(F)(F)F)c2)C1 (configuration not stated)	/	24%	/	?	/	/
O=C(NCC1CCCO1)c1cc(S(=O)(=O)N2CCCCC2)ccc1Cl (configuration not stated)	/	18%	/	4%	/	/
NC(=O)c1ccc(Cc2ncc(C(F)(F)F)cc2Cl)s1	-1	5.2µM*	6	-22%	2%	5%
O=C(NCc1nc2ccccc2[nH]1)C1=C[C@@H](c2csc3ccccc23)C[C@@H](OCCCCO)O1	-2	2.1µM*	-3	2.6µM*	-9%	-37%
Cc1cc(C)c(NC(=O)Cn2nnc(C(=O)Nc3ccc(F)cc3F)c2N)c(C)c1	-6	2.6µM*	-6	23%	0%	-7%
CCOc1cccc2sc(NC(=O)c3ccc(Br)s3)nc12	-2	7.4µM*	-3	/	-2%	1%
O=C(N/N=C/c1c[nH]c2ccccc12)c1cc(-c2ccccc2)n[nH]1	7	1%	22	-5%	5%	6%
Cc1c(C(=O)NCc2ccc3c(c2)OCO3)sc2nc(-c3ccc(F)cc3)cn12	-1	?	-6	?	-4%	-19%
COC(=O)c1ccc(C23CC4(C2)[C@H](CN(C)[C@@H]4c2ccccc2)C3c2ccccc2)cc1 (some centres not stated)	3	?	3	?	-1%	2%
Nc1c(C(=O)NCCCc2ccccc2)c2nc3ccccc3nc2n1Cc1cccs1	-5	/	-10	12µM*	?	25%
Cc1ccc2nc(C)c(CN3CCN(c4ccc([N+](=O)[O-])cc4Cl)CC3)n2c1	-1	?	-5	?	6%	-29%
O=C(N/N=C/c1c[nH]c2ccccc12)c1cc(-c2ccc(-c3ccccc3)cc2)n[nH]1	35*	192%	54*	?	2%	24%
